Test [1] concerns the target Cellular tumor antigen p53 (Homo sapiens) (UniProt P04637). Put plainly: Primary qHTS for small molecule compounds that upregulate eGFP-tagged delta133p53alpha (in N-terminal) cells. (AID 2060322).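 For activation: cells pre-induced with doxycycline then dosed without doxycycline; series mostly up to about 56 µM; 0% = DMSO vehicle and 100% = reference activator.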 Note: nearly all actives have a fitted effect of over 75% in size. Note: potency is the fitted concentration of half-maximal effect. The following applies: NCI-H358 eGFP-delta133p53alpha fluorescence, 24 h; activation: active compounds read high. The procedure, abridged:
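NCI-H358 cells pre-induced 24 h with 10 ng/ml doxycycline for eGFP-delta133p53alpha, plated dox-free and exposed 24 h at 37C to titrated compounds. Fixed, Hoechst-stained; gated GFP peak intensity by laser scanning cytometry, normalized to DMSO (0%) and 57.5 uM 5-azacytidine (100%).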

Test [2] has as its target Aldehyde dehydrogenase, mitochondrial (Homo sapiens) (UniProt P05091). Put plainly: qHTS for Inhibitors of the Aldehyde Dehydrogenase Family (ALDH2) Primary screen (AID 2061308).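 Note: plate controls were vehicle for no effect and reference inhibitor for full effect; nearly all actives have a fitted effect of over 55% in size.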
The target in test [3] is Retinaldehyde dehydrogenase 3 (Homo sapiens) (UniProt P47895). Put plainly: qHTS for Inhibitors of the Aldehyde Dehydrogenase Family (ALDH1A3) Primary screen (AID 2061315).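 Note: plate controls were DMSO vehicle for no effect and reference inhibitor for full effect.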

Results filed as inconclusive are left out. Values without a mark were called inactive. Activity calls are given as the source filed them. Calls come from the whole dose curve; as a rule, active = well fitted curve in the direction sought with a large enough effect; inconclusive = small, poorly fitted or top-dose-only effect, or another doubt; inactive = no such curve, though single readings can be large; an effect the other way counts as inactive or inconclusive.

Chain of Cellular tumor antigen p53 (Homo sapiens) (P04637 whole entry, looked up): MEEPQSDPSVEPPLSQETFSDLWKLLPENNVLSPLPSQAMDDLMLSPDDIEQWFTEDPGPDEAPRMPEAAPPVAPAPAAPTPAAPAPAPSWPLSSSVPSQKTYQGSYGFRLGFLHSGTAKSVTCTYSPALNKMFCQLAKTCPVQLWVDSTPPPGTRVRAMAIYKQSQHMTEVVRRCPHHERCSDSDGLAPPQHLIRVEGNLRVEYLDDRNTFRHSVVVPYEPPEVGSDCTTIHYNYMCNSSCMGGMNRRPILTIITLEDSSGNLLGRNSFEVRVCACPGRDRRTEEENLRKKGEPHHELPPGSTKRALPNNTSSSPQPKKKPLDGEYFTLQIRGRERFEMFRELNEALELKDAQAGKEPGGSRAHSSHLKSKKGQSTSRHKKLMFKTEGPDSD

As for `C=C1C(=O)O[C@@H]2[C@H]1[C@H](O)C[C@]1(C)[C@@H](O)CC=C(C)[C@@H]21`, the Potency in test [1] is 15.1 µM (active). Moreover, the Potency result in test [2] and in test [3] was “inactive” throughout.

`CC1(C)CC2C3=CCC4C5(C)CCC(OC6OC(CO)C(O)C(OC7OC(CO)C(O)C(OC8OC(CO)C(O)C(OC9OC(COC%10OC(CO)C(O)C(O)C%10O)C(O)C(O)C9O)C8O)C7O)C6O)C(C)(C)C5CCC4(C)C3(C)CCC2(C(=O)O)CC1O` (centres undefined): in test [1], the activation is -24.4%. The values for the activity change, negative = inhibition in test [2] and in test [3] were 8.77% [at 11.2 µM] and 1.03% [at 11.2 µM], respectively.

`COC(=O)[C@]1(C)CCC[C@@]2(C)C(=O)CC[C@H]3C(=O)C=C(CC[C@@H]21)C3O` (some centres undefined): in test [1], the activation is 1.53%. For the same compound, the Potency result in test [2] and in test [3] was “inactive” throughout.

As to `C=C(CC/C=C(\C)C(=O)O)C1(O)CC=C(C)CC1` (centres undefined), the activation in test [1] is -21.4%. In addition, the Potency result in test [2] and in test [3] was “inactive” each time.

Turning to `COc1cc2c(cc1OC)[C@@H]1[C@H](O)[C@@H](OC)C=C3CCN(C2)[C@H]31`, in test [1], the Potency is 16.6 µM (active). Further, the Potency entry in test [2] and in test [3] was “inactive” in each case.

As for `C=C1CCC2C(C)(C(=O)O)CC(O)CC2(C)C1CC/C(C)=C/C(=O)O` (centres undefined), the activation in test [1] was -9.92%. Further, the Potency result in test [2] and in test [3] was “inactive” each time.

Regarding `CCCCNc1ncc(C(=O)NCc2ccc(-n3ccnc3)cc2)c(NC2CCC(O)CC2)n1` (centres undefined), in test [1], the Potency is 21.3 µM (active). For the same compound, the Potency result in test [2] and in test [3] was “inactive” throughout.

Consider `O=C(Cc1ccc(Cl)cc1)Nc1cnccc1C(=O)O`, for which the activation in test [1] is -12.3%. Also, the Potency entry in test [2] and in test [3] was “inactive” throughout.

As for `COc1cc(C2c3cc(O)c(OC)cc3CC(CO)C2CO)ccc1O` (centres undefined), in test [1], the activation is 8.93%. Moreover, the Potency entry in test [2] and in test [3] was “inactive” each time.

For `CNC(=O)[C@H]1O[C@@H](n2cnc3c(NCc4ccc(N)c(I)c4)ncnc32)[C@H](O)[C@@H]1O`, the activation in test [1] was 4.33%. Moreover, the results for the activity change, negative = inhibition in test [2] and in test [3] were 0.813% [at 11.2 µM] and 4.83% [at 11.2 µM], respectively.

For the compound `O=C1NC(Cc2c[nH]c3ccccc23)C(=O)NC1Cc1cnc[nH]1` (centres undefined), the activation in test [1] was -5.36%. The Potency entry in test [2] and in test [3] was “inactive” each time.

For `C=C(C)C1Cc2cc(C(=O)OC3OC(CO)C(O)C(O)C3O)ccc2O1` (centres undefined), the activation in test [1] was 9.92%. In addition, the Potency entry in test [2] and in test [3] was “inactive” each time.

For the compound `C=CC(C)(O)CC/C=C(\C)C(=O)OC1C(O)C(CO)OC(OC(=O)C23CCC(C)(C)CC2C2=CCC4C5(C)CCC(OC6OC(COC7OCC(OC(C)=O)C(O)C7OC7OC(COC(C)=O)C(O)C(O)C7O)C(O)C(O)C6O)C(C)(C)C5CCC4(C)C2(C)C(O)C3O)C1OC1OCC(OC2OCC(O)C(OC3OCC(O)C(O)C3O)C2O)C(O)C1O` (centres undefined), the activation in test [1] was -9.16%. In addition, the activity change, negative = inhibition in test [2] is 5.34% [at 11.2 µM]; in test [3], 15% [at 11.2 µM].

Regarding `COc1cc2c(cc1OC)N1C(=O)C[C@]34C=CCN5CC[C@@H]2[C@@H](CC3)[C@]514`, the activation in test [1] is 3.05%. Besides, the Potency entry in test [2] and in test [3] was “inactive” each time.

As to `COC(=O)C[C@H]1C(C)(C)[C@H](OC(=O)c2ccccc2)C2CC3=C4CC(=O)O[C@@H](c5ccoc5)[C@]4(C)CCC3[C@@]1(C)C2=O` (some centres undefined), in test [1], the activation is -5.34%. Moreover, the Potency result in test [2] and in test [3] was “inactive” throughout.

For the compound `C=CCc1cc(OC)c(OC(C)C(O)c2ccc(O)c(OC)c2)c(OC)c1` (centres undefined), the activation in test [1] was 4.46%. Further, the Potency entry in test [2] and in test [3] was “inactive” throughout.

Consider `CC(C)CCC1(O)C(=O)C(C)(C)C(O[C@@H]2O[C@H](CO)[C@@H](O)[C@H](O)[C@H]2O)C(C)(C)C1O` (some centres undefined), for which the activation in test [1] was 12.5%. For the same compound, the Potency entry in test [2] and in test [3] was “inactive” throughout.

Take `COc1cc2c(c(O)c1OC/C=C(\C)CC/C=C(/C)CCC=C(C)C)CN(C(CCC(=O)O)C(=O)O)C2=O` (centres undefined): the activation in test [1] is -30.5%. In addition, the Potency entry in test [2] and in test [3] was “inactive” in each case.

In the case of `C=CC1(C)C=C2C(=O)OC(=O)C3=C(CCCC3(C)C)C2(O)CC1` (centres undefined), the activation in test [1] is -22.9%. Further, the Potency result in test [2] and in test [3] was “inactive” throughout.

With `CC(C)(O)/C=C1/C(=O)C(C)(C)C(=O)C(C)(C)C1(O)O[C@@H]1O[C@H](COC(=O)c2cc(O)c(O)c(O)c2)[C@@H](O)[C@H](O)[C@H]1O` (some centres undefined), in test [1], the activation was 0.763%. Besides, the Potency result in test [2] and in test [3] was “inactive” throughout.

Consider `COC(=O)c1cc(CN2CCN(C(=N)N)CC2)cc(C(=O)N2CCN(C(=O)c3ccc(C(=N)N)cc3)CC2)c1`, for which the activation in test [1] is 1%. Further, the Potency result in test [2] and in test [3] was “inactive” in each case.

Turning to `C=CC(C)(O)C(O)CC1C(C)(O)C(O)C(O)C2C(C)(C)CCCC21C` (centres undefined), in test [1], the activation is -20.6%. Also, the Potency entry in test [2] and in test [3] was “inactive” in each case.

In the case of `NC(=O)c1csc(C2OC(CO)C(O)C2O)n1` (centres undefined), the activation in test [1] is -7%. Moreover, the Potency entry in test [2] and in test [3] was “inactive” in each case.

The values above are taken from PubChem BioAssay (NCATS).
